Screening data (PubChem)
CYP2C19 act = increases human CYP2C19 enzyme activity; P33261; recombinant CYP2C19, luciferin-H EGE luminescence; stronger effect = higher value; 0 = fully inhibited enzyme, 1 = untreated enzyme; activation factor at 5 µM; 96,000 tested, under 10 active;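 active = activation factor of at least 2 at 5 µM in the primary screen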
CD11b adhes inh = blocks human CD11b/CD18 adhesion to fibrinogen; P05107+P11215; AID 1497; inhibition, % at 10 µM; 0.54% of 93,000 active; K562 CD11b/CD18 adhesion to fibrinogen, ATPlite luminescence; Mn2+ added to activate the integrin;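 active = primary inhibition of 50% or more at 10 µM, then 40% or more on retest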
Target sequence (P05107 whole entry, looked up, other chains not shown): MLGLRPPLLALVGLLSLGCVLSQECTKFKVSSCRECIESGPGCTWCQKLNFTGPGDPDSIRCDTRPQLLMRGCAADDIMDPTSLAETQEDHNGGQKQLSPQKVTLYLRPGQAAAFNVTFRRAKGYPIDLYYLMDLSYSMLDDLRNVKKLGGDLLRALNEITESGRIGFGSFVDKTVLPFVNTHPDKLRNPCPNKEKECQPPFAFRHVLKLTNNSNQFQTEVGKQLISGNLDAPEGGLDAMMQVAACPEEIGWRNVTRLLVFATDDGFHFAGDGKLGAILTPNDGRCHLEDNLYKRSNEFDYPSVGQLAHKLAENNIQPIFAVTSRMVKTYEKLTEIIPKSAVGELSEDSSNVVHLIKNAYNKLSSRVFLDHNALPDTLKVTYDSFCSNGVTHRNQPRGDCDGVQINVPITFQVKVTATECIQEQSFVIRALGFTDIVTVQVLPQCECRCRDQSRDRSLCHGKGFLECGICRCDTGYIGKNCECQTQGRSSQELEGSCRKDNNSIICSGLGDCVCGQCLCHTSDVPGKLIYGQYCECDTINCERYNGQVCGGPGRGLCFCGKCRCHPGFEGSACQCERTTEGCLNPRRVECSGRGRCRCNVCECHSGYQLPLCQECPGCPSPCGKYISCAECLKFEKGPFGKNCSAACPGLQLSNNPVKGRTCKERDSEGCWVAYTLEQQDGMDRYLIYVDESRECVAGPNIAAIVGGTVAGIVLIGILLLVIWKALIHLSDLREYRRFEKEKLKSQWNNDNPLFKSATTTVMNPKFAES
CYP2C19 inh = inhibitors of human CYP2C19; P33261; CYP2C19 Supersomes, luciferin-H EGE luminescence, 30 min; inhibition, % at 5 µM; 21% of 96,000 active; AID 778;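 active = CYP2C19 inhibition above a set limit at 5 µM in the primary screen, cut at about 50% in these data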
CYP2C9 activ = increases human cytochrome P450 2C9 activity | activation factor at 5 µM | recombinant CYP2C9, luciferin-H conversion, luminescence; stronger effect = higher value; factor 1 = untreated enzyme, 0 = blocked | P11712 | 1.4% of 96,000 active | AID 1024;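 active = activation factor of 2 or more for CYP2C9 at a 5 µM dose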
CYP2C9 inhib = human CYP2C9 inhibition | P11712 | CYP2C9 Supersomes, luciferin-H conversion, luminescence | inhibition, % at 5 µM | 20% of 96,000 active | AID 777;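 active = blocking of liver enzyme CYP2C9 beyond about 50% at 5 µM, limit read from the data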
CD11b adhes enh = enhancers of human CD11b/CD18 binding to fibrinogen; P05107+P11215; K562 CD11b/CD18 adhesion to fibrinogen, ATPlite luminescence; activation, % at 10 µM; 0.07% of 93,000 active; AID 1499;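 active = 10 µM primary screen giving 50% or more activity, confirmed by 40% or more on retest at that dose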
Each line names hits and unclear results; the compound was inactive in the other large screens. An excerpt weighted towards active compounds, which were near 28% of everything screened.

CSC1=NCCN1C(=O)c1ccc(Br)o1	CD11b adhes inh 51
O=C(CSc1nc2ccccc2c(=O)n1NC(=O)Cc1ccccc1)NCCc1ccccc1	CYP2C9 inhib 94 (no result: CD11b adhes inh, CD11b adhes enh)
CC1(C)CC(=O)c2cc(OCC(=O)NCCCN3CCN(c4ccc(F)cc4)CC3)ccc2O1	none
Clc1ccc(CSc2nnc(NC3=NCCCCC3)s2)cc1	CYP2C19 inh 90.7, CYP2C9 inhib 67.2
COc1ccc2cc3cc(C(=O)NCC4COc5ccccc5O4)oc3nc2c1 (configuration not stated)	none (no result: CD11b adhes inh, CD11b adhes enh)
CC(=O)Nc1cccc(-c2nnc(-c3ccccc3)o2)c1	none
Cc1cc(C(=O)N2CCc3ccccc32)c2ccccc2n1	CYP2C19 inh 65
CC(C)C(NS(=O)(=O)c1cccc2nsnc12)C(=O)N1CCn2c1nc1ccccc12 (configuration not stated)	none
COC(=O)c1c(NC(=S)Nc2ccc(F)cc2[N+](=O)[O-])sc2c1CCCCC2	CD11b adhes inh 85.9 (no result: CYP2C19 act, CYP2C19 inh, CYP2C9 activ, CYP2C9 inhib)
CCOC(=O)C1CCN(c2nc3cc(OC)ccc3cc2C#N)CC1	CYP2C19 inh 95.9, CYP2C9 inhib 95.9
COc1ccc(-c2nc(-c3ccc(NC(=O)c4ccc(Br)o4)cc3)no2)cc1OC	none
Fc1ccccc1CSc1nc2ncccc2[nH]1	CYP2C19 inh 66
CCn1c(=O)cc(SCC(=O)N2CCC(C)CC2)c2ccccc21	CYP2C9 activ 2.7
O=S(=O)(Nc1ccc(Oc2ncccn2)c(Cl)c1)c1ccc(Cl)cc1	CYP2C19 inh 99, CYP2C9 inhib 99
COc1ccccc1CNC(=O)C1COc2ccccc2O1 (configuration not stated)	CYP2C19 inh 99
CC(=O)Nc1ccccc1-c1nc2ccccc2nc1OCC(=O)c1ccc(Cl)cc1	none (no result: CYP2C19 act, CYP2C19 inh, CYP2C9 activ, CYP2C9 inhib)
CC(C)C(=O)Nc1cccc(C(=O)Nc2nncs2)c1	none
Cc1nc2ccccc2n2c(-c3ccccc3)c3c(=O)n(C)c(=O)n(C)c3c12	none
O=C(c1cccc2ccccc12)N1CCN(c2ccc([N+](=O)[O-])c(N3CCOCC3)c2)CC1	none (no result: CYP2C19 act, CYP2C19 inh, CYP2C9 activ, CYP2C9 inhib)
CC(C)NC(=O)c1onc(CSc2ccc(C(C)C)cc2)c1C(=O)O	CYP2C9 inhib 90.7 (no result: CD11b adhes inh, CD11b adhes enh)
COc1ccc(OC)c(S(=O)(=O)NCc2csc(-c3ccccc3)n2)c1	CYP2C19 inh 62
CC(=O)N1CCc2cc(S(=O)(=O)CCC(=O)NCc3ccc4c(c3)OCO4)ccc21	none (no result: CD11b adhes inh, CD11b adhes enh)
CCOc1ccc(NC(=O)CCN2CCN(c3ccccc3F)CC2)cc1	CYP2C19 inh 50.6, CYP2C9 inhib 67.5
Cc1cc2c(c(=O)o1)C1(C(=O)N(C)c3ccccc31)C(C#N)=C(N)O2 (configuration not stated)	none
CCc1ccccc1NC(=O)CSc1nnc([C@H](CCSC)NC(=O)OC(C)(C)C)o1	CYP2C19 inh 51, CYP2C9 inhib 65
CC1(C)CC(=O)C/C(=N/NC(=O)CCCOc2ccc(Cl)cc2Cl)C1	none (no result: CD11b adhes inh, CD11b adhes enh)
N#Cc1ccc(NC(=O)N2CCC(c3nc4c(nnn4Cc4cccc(Cl)c4)c(=O)[nH]3)CC2)cc1	none
CN(CC(=O)NCc1ccccc1)S(=O)(=O)c1cnc[nH]1	CYP2C19 inh 100, CYP2C9 inhib 80
Cc1cc(C)c(S(=O)(=O)N(C)CC(=O)N2CCCCC2)c(C)c1	CYP2C9 activ 2.9
COc1ccc2oc(=O)c(C(=O)N3CCc4ccccc43)cc2c1	CYP2C9 activ 2.2
OC1CN=C2C=CC=CN2C1 (configuration not stated)	none
CC(C)(C)c1[nH]nc2c1C(Cc1ccccc1)C(C#N)=C(N)O2 (configuration not stated)	CYP2C19 inh 73, CYP2C9 inhib 59 (no result: CD11b adhes inh, CD11b adhes enh)
Cc1cc2cc(C(c3nnnn3CC3CCCO3)N3CCCc4ccccc43)c(=O)[nH]c2cc1C (configuration not stated)	none
O=C(Nc1cc(C(F)(F)F)ccc1N1CCOCC1)c1cccc(F)c1	CYP2C19 inh 83
CC1CN(C(=O)CSc2nnc3c(Cl)cc(Cl)cn23)CC(C)O1 (configuration not stated)	none
CCOC(=O)CSc1nnc(CSc2nc(N)c3c(C)c(C)sc3n2)n1-c1ccccc1	none (no result: CYP2C19 act, CYP2C19 inh, CYP2C9 activ, CYP2C9 inhib)
CCCOc1ccc(N2C(=O)CC(NCc3ccncc3)C2=O)cc1 (configuration not stated)	CYP2C19 inh 68.4, CYP2C9 inhib 66.7
NC(=O)C1(N2CCCCC2)CCN(C(=O)CSc2nc3ccccc3s2)CC1	CYP2C19 inh 78.1, CYP2C9 inhib 79.1
COc1ccc(S(=O)(=O)n2cnc3cc(C)c(C)cc32)cc1	CYP2C19 inh 95.5, CYP2C9 inhib 87.3
COc1ccc(NC(=S)NC(NC(=O)/C=C/c2ccccc2)C(Cl)(Cl)Cl)cc1 (configuration not stated)	CYP2C9 inhib 80.4 (no result: CD11b adhes inh, CD11b adhes enh)
Cc1ccc(O)c(CNc2ccccn2)c1	CYP2C19 inh 67
COCCNS(=O)(=O)c1ccc(OCC(=O)OC)c(Cl)c1	none
O=C(c1cnn2c(C(F)F)cc(C3CC3)nc12)N1CCc2ccccc2C1	CYP2C19 inh 73.6
Cc1ccccc1C1CC(c2ccc(F)cc2)Nc2nc(N)nn21 (configuration not stated)	CYP2C19 inh 69.3, CYP2C9 inhib 84.5
Cc1c(C(=O)Nc2ccccc2N2CCOCC2)sc2nc3n(c(=O)c12)CCC3	none
COc1ccc(NCC(=O)Nc2ccc(C#N)cc2)cc1Cl	CYP2C19 inh 69, CYP2C9 inhib 69
CC1=CC(C)(C)N2C(=O)C3(C(C#N)=C(N)OC4=C3C(=O)CC(C)(C)C4)c3cccc1c32 (configuration not stated)	none
CN1CCN(c2ccc([N+](=O)[O-])cc2C(=O)c2ccc(Cl)cc2)CC1	CYP2C19 inh 58.0
O=C(c1ccccc1)c1cc([N+](=O)[O-])ccc1N1CCOCC1	none (no result: CYP2C19 act, CYP2C19 inh, CYP2C9 activ, CYP2C9 inhib)
COc1cc(C)ccc1OCCCON1C(=O)CCC1=O	none
CCOc1ccc(C2=NNC(c3cccs3)=Nc3ccc(OCC)cc32)cc1	CYP2C9 inhib 53
O=C(N/N=C/c1ccncc1)c1ccccc1	none (no result: CD11b adhes inh, CD11b adhes enh)
CCOC(=O)c1cc(-c2ccccc2)nc2c1c(C)nn2-c1ccccn1	none
O=C(c1cc2ccccc2o1)N1CCN=C1SCc1cccnc1	CYP2C9 inhib 52
CC1CCCC(C)N1C(=O)c1cc(F)c(F)cc1Cl (configuration not stated)	CYP2C19 inh 59.2
Cc1ccccc1NC(=O)C1CCC(C)(C(=O)O)C1(C)C (configuration not stated)	none
Cc1ccc(NC(=O)CCc2ccc(S(=O)(=O)N3CCOCC3)cc2)c(C)c1	CYP2C19 inh 50.7, CYP2C9 inhib 65.2
Cc1noc(C)c1COc1cccc(C(=O)Nc2ccc(OCc3ccccc3)cc2)c1	CYP2C19 inh 62.5, CYP2C9 inhib 73.1
